Measured values taken from PubChem BioAssay AID504834 (National Center for Advancing Translational Sciences (NCATS), 2011).
Values joined by “and” are separate entries in the source; they are usually repeats but may differ in a detail not shown here. Identical values can stand only once. About 22,000 (6.9%) of roughly 320,000 compounds were called active. Roughly 27% stayed inconclusive and do not appear here. The call rests on the fitted dose curve; in most records, active means well fitted inhibition curve with a large enough effect; inconclusive means small, poorly fitted or top-dose-only effect, or another doubt; inactive means no such curve, though single readings can be large or run the other way. Shown is part of a subset that was picked to be rich in actives. The source holds several records for some structures; these can differ, active in one and inactive in another.

assay: Primary qHTS for delayed death inhibitors of the malarial parasite plastid, 96 hour incubation; conditions: P. falciparum luciferase reporter growth; series mostly up to 28.7 µM; activity change, negative = inhibition: at the top concentration
How it was run: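 Compounds incubated with erythrocytes infected by luciferase-expressing P. falciparum (2% hematocrit, 0.05% parasitemia final) for 96 hours, 37 C in 5% CO2. Growth inhibition scored as decreased luciferase luminescence.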
On the % scale 0 is the no-effect control and ±100 the full control effect; potency means the concentration at half of the fitted maximal effect.

| SMILES | activity change, negative = inhibition | Potency |
| --- | --- | --- |
| Cn1c(=O)[nH]c(=O)c2c1nc(CN1CCN(c3ccccc3F)CC1)n2CCc1ccccc1 | -25.9% (inactive) |  |
| Cc1ccc(C)c(OCc2cc(C(=O)N3CCN(c4cnccn4)CC3)no2)c1 | -41.1% (inactive) |  |
| CCC(C)NC(=O)C1CCC(=O)N1Cc1ccc(C)cc1 (centres undefined) |  | 11.7 µM (active) |
| CN(c1ccccc1)S(=O)(=O)c1ccc(Cl)c(C(=O)NCCc2c[nH]c3ccccc23)c1 |  | 9.28 µM (active) |
| CCC(=C/c1sc2ccc3ccccc3c2[n+]1C)/C=C1\Sc2ccc3ccccc3c2N1C |  | 9.28 µM (active) |
| CC(C)(C)c1ccc(C(=O)N2CCC(C(=O)N3CCCCC3)CC2)cc1 | -25.9% (inactive) |  |
| O=C(Nc1ccccc1Cl)Nc1cccc2cccnc12 | 3.34% (inactive) |  |
| Cc1csc(NC(=S)Nc2cccc(Cl)c2)n1 | -84.6% (inactive) |  |
| O=S(=O)(Nc1ccc(Cl)cn1)c1cnc(Cl)c(Br)c1 | -15.1% (inactive) |  |
| Cc1ccc(NC(=S)N2CCCC(c3ccccc3)=N2)cc1 | 12.4% (inactive) |  |
| NC(=O)C1CCN(C(=O)c2ccc(F)c(S(=O)(=O)N3CCOCC3)c2)CC1 | 6.45% (inactive) |  |
| CC(C)C(C(=O)NCc1ccco1)N(CC1CCCO1)C(=O)CNS(=O)(=O)c1ccc(F)cc1 (centres undefined) | -19.1% (inactive) |  |
| COc1ccc(CC2(CO)CCN(Cc3cnn(C)c3)CC2)cc1 | 34.1% (inactive) |  |
| Oc1ccccc1-c1cc(-c2ccc(Cl)cc2)n[nH]1 | -48.6% (inactive) |  |
| O=c1c2ccccc2nnn1CSc1nnnn1-c1ccccc1 | 46% (inactive) |  |
| CC(=O)c1ccc(NC(=O)Cn2c(=O)oc3ccccc32)cc1 | 0.355% (inactive) |  |
| COc1ccccc1CCCNC(=O)C1CCC(=O)N(CCN2CCOCC2)C1 (centres undefined) | 6.7% (inactive) |  |
| CN(Cc1nc2ccccc2s1)C(=O)c1ccc(F)cc1 | 18.1% (inactive) |  |
| COP1(=O)C[C@@H](O)[C@@H](O)[C@@H](COCc2ccccc2)O1 (some centres undefined) | 30.8% (inactive) |  |
| Cc1ccsc1/C=C1\SC(N2CCOCC2)=NC1=O | 51.5% (inactive) |  |
| CCOc1ccc(N(CC(=O)NCCc2ccc(OC)cc2)S(C)(=O)=O)cc1 | 22.2% (inactive) |  |
| CSc1cccc(NC(=O)CN2C(=O)COc3ccc(S(=O)(=O)N4CCOCC4)cc32)c1 | 8.78% (inactive) |  |
| CSc1ccc(CNCCN2CCOCC2)cc1 | -19% (inactive) |  |
| O=S(=O)(c1ccc(Cl)cc1)c1nc(-c2ccccc2F)oc1NCCN1CCOCC1 | -26.1% (inactive) |  |
| CC1Cc2ccccc2N1C(=O)CSc1nnc(-c2ccc(S(=O)(=O)N3CCCC3)cc2)n1C (centres undefined) | -27.2% (inactive) |  |
| COc1ccc(NC(=O)C2CCC(CNc3c(N4CCCCC4)c(=O)c3=O)CC2)c(OC)c1 (centres undefined) | -15.3% (inactive) |  |

| SMILES | activity change, negative = inhibition | Potency |
| --- | --- | --- |
| CN(Cc1c(F)cccc1Cl)C(=O)CNC(=O)c1ccc2c(c1)OCO2 | 20.4% (inactive) |  |
| O=C(/C=C/c1ccc2c(c1)OCCO2)c1ccc(O)cc1 | 144% (inactive) |  |
| Cc1ccc(CS(=O)(=O)CCC(=O)NCc2ccc(F)cc2)cc1 | -0.448% (inactive) |  |
| Cc1ccc(C(CC(=O)O)NC(=O)c2ccc(S(=O)(=O)N3CCCC3)cc2)cc1 (centres undefined) | 22.2% (inactive) |  |
| COc1ccc(CC(=O)Nc2c3c(nn2-c2cccc(Cl)c2)CS(=O)C3)cc1 (centres undefined) |  | 1.47 µM (active) |
| COc1ccc(CN2CCCC(C(=O)c3ccc(Cl)cc3)C2)cc1Cn1cncn1 (centres undefined) |  | 10.4 µM (active) |
| CC(=O)Nc1ccc(NC(=S)NC(=O)/C=C/c2ccccc2)cc1 | 8.73% (inactive) |  |
| COc1cc(CN2CCCC(C(=O)c3ccc(SC)cc3)C2)cc(Cl)c1O (centres undefined) | 0% (inactive) |  |
| CC(C)(C)c1ccc(SCCc2ccncc2)cc1 | -26.6% (inactive) |  |
| COc1ccccc1CNC(=O)CCCN1C(=O)NC2(CCCC2)C1=O | -3.02% (inactive) |  |
| COc1ccc(C)cc1N(CC(=O)NC(C)c1ccccc1)S(C)(=O)=O (centres undefined) | 169% (inactive) |  |
| COc1cc(OC)c(-n2cc(-c3ccc(Cl)cc3)[nH]c2=O)cc1Cl | 55.8% (inactive) |  |
| COc1cc(OC)c(-n2c(C)cc(C=O)c2C)cc1Cl |  | 13.1 µM (active) |
| COc1c(C)c2c(c(O)c1C/C=C(\C)CCC(=O)O)C(=O)OC2 |  | 1.61 µM (active) |
| O=C(NCCS(=O)(=O)N1CCN(c2ccccc2)CC1)c1ccco1 | 10.3% (inactive) |  |
| CCC(C)C(NC(=O)C1CCC(=O)N1C(=O)OCc1ccccc1)C(=O)NC(C(=O)N1CCCC1C(N)=O)C(C)CC (centres undefined) | 2.57% (inactive) |  |
| O=C(NCCCn1ccnc1)Nc1ccc(Cl)cc1Cl | -24.9% (inactive) |  |
| CN1C(=O)C2(OCCCO2)c2cc(Cl)ccc21 | -11.2% (inactive) |  |
| CN1CCN(c2ccc(NC(=O)COc3ccc(Cl)cc3Cl)cc2)CC1 | -18.7% (inactive) |  |
| COc1ccc(Nc2nc(-c3ccccc3)cs2)cc1 | 8.91% (inactive) |  |
| Cc1cc(=O)n2nc(N3CCC(C(=O)Nc4c(F)c(F)c(F)c(F)c4F)CC3)sc2n1 |  | 4.15 µM (active) |
| O=C1CSC(=S)N1c1ccc(Cl)c(Cl)c1 | 30% (inactive) |  |
| COc1ccccc1-n1c(CNC(=O)c2ccccc2)nnc1SCC(=O)Nc1nnc(C)s1 | 8.45% (inactive) |  |
| CSc1ncccc1C(=O)Nc1ccc(C)cn1 | 43.7% (inactive) |  |
| COc1ccc(N2CCN(C(=O)C3CCN(C(=O)c4ccccc4Cl)CC3)CC2)cc1 | 26% (inactive) |  |
| Oc1ccc(N=Nc2nccs2)c(O)c1 |  | 11.7 µM (active) |

| SMILES | activity change, negative = inhibition | Potency |
| --- | --- | --- |
| COc1ccc(C2/C(=C(/O)c3ccccc3)C(=O)C(=O)N2c2ncccn2)cc1OC (centres undefined) | 1.16% (inactive) |  |
| COc1ccc(-n2c(O)c(C=NCC(c3ccco3)N3CCCC3)c3ccccc3c2=O)cc1OC (centres undefined) |  | 10.4 µM (active) |
| COc1ccc(CC(=O)N/N=C(\C)c2ccccn2)cc1 |  | 3.29 µM (active) |
| O=S(=O)(NC1CC1)c1ccc(Cl)cc1 | 9.29% (inactive) |  |
| COc1ccc(-c2csc(Nc3ccccn3)n2)cc1 | 9.84% (inactive) |  |
| Cc1ccc(S(=O)(=O)NCCC(=O)Nc2ccc(C)c(Cl)c2)cc1C | -21.6% (inactive) |  |
| OCC(CO)NC1C[C@](O)(CO)[C@@H](O)[C@H](O)[C@H]1O (some centres undefined) | 14.3% (inactive) |  |
| Cc1ccc(-n2c(-c3ccc(Cl)cc3)n[nH]c2=S)cc1 | -1.55% (inactive) |  |
| C/C(=N\NC(=S)NC1CCCCC1)c1ccc(C)o1 |  | 4.65 µM (active) |
| CCN1CCN(C(=O)c2ccc(CN(c3ccc(C)c(C)c3)S(C)(=O)=O)cc2)CC1 |  | 10.4 µM (active) |
| CC(=O)N(CC(O)CO)c1c(I)c(C(=O)NCC(O)CO)c(I)c(C(=O)NCC(O)CO)c1I (centres undefined) |  | inactive and 13.5 µM (active) |
| CCN(CC)CCNC(=O)C1c2ccccc2C(=O)N(C)C1c1cn(C)c2ccccc12 (centres undefined) |  | 2.94 µM (active) |
| COc1ccc(COC(=O)NC(C(=O)O)c2ccccc2)cc1 (centres undefined) | 82% (inactive) |  |
| COc1ccc(C(=O)CCC(=O)Nc2ccc(Cl)cc2)cc1 | 37.7% (inactive) |  |
| COc1ccc(C(=O)C2CCCN(Cc3cccn3-c3ccccn3)C2)c(C)c1 (centres undefined) | -17.5% (inactive) |  |
| O=C(NCC1CCCO1)/C(=C/c1ccc(Cl)cc1)NC(=O)c1ccccc1 (centres undefined) | -28.1% (inactive) |  |
| CCOC(=O)c1c(N)sc2c1CCCC2=O | 21.3% (inactive) |  |
| Cc1sc2ncnc(N3CCC(C(=O)Nc4nc5ccc(Cl)cc5s4)CC3)c2c1C | 36.2% (inactive) |  |
| CC(C)(Oc1ccc(Cl)cc1)C(=O)OCC(=O)NCCc1ccc(S(N)(=O)=O)cc1 | 9.46% (inactive) |  |
| CC1(C)CC(=O)CC2(C1)NCC(c1ccccc1Cl)c1c2[nH]c2ccccc12 (centres undefined) |  | 9.28 µM (active) |
| CC(=O)NS(=O)(=O)c1ccc(N/C(N)=N/c2nc(C)cc(C)n2)cc1 | -8.97% (inactive) |  |
| c1ccc2c(c1)CCc1snnc1-2 | -21.5% (inactive) |  |
| CC1CCCN(C(=O)CN2C(=O)c3ccccc3S2(=O)=O)C1 (centres undefined) | 309% (inactive) |  |
| O=C(NC1CC1)c1cccc(Br)c1 | -3.65% (inactive) |  |
| CSc1nsc(SCC(=O)Nc2cc(C(=O)O)ccc2C)n1 | 1.89% (inactive) |  |
| COC(=O)c1cnc(Nc2cc(C)ccc2OC)c2ccccc12 | -10.3% (inactive) |  |

| SMILES | activity change, negative = inhibition | Potency |
| --- | --- | --- |
| COc1ccc(CCNC(=O)CCC(=O)NC2CCCCC2)cc1OC | -3.75% (inactive) |  |
| O=C(CN1C(=O)c2cccnc2Oc2ccc(Cl)cc21)Nc1ccc(F)cc1 | 68.1% (inactive) |  |
| COc1cccc(-n2c(=S)sc3c(=O)n(-c4ccccc4C)c(SCC(=O)O)nc32)c1 | 23.6% (inactive) |  |
| Fc1cc(F)c2nc(N3CCOCC3)sc2c1 |  | 3.7 µM (active) |
| CC(=O)c1cccc(NC(=O)C2CCCN(S(=O)(=O)c3cccc4nonc34)C2)c1 (centres undefined) | 5.63% (inactive) |  |
| Cc1c(Cl)c([N+](=O)[O-])nn1CCCC(=O)Nc1cc(Cl)ccc1Cl | -31.1% (inactive) |  |
| Cc1ccccc1CC1(CO)CCCN(Cc2ccc3c(c2)OCCO3)C1 (centres undefined) |  | 14.7 µM (active) |
| COc1ccccc1OCC(=O)Nc1ccccc1C(=O)NC1CC1 | 45.6% (inactive) |  |
| COc1ccc(-c2cc(=O)oc3cc(OCC(=O)N[C@@H](Cc4c[nH]c5ccccc45)C(=O)O)ccc23)cc1 | 30.8% (inactive) |  |
| CC1(c2ccc(Cl)cc2Cl)NC(=O)N(CC(=O)Nc2cccnc2Cl)C1=O (centres undefined) | -14.1% (inactive) |  |
| CC(C)(C)OC(=O)N1CCC(NC(=O)c2[nH]cnc2C(=O)N[C@@H](Cc2ccccc2)C(=O)OCc2ccccc2)CC1 |  | 1.47 µM (active) |
| COC(=O)c1ccc(NC(=O)CSc2nnc(C3CC3)n2C)cc1 | 14.4% (inactive) |  |
| COc1ccccc1OCCNC(=O)C(CCSC)NC(=O)COc1ccccc1 (centres undefined) | -0.324% (inactive) |  |
| CC(=O)Nc1c2c(nn1-c1cccc(C)c1)CSC2 | 20.2% (inactive) |  |
| COCCNC(=O)c1ccc(Cn2c(SCC(=O)NCC3CCCO3)nc3ccc(Br)cc3c2=O)cc1 (centres undefined) | -0.164% (inactive) |  |
| CCNC(=O)c1cccc(NC(=O)C2CC(=O)N(CCc3ccccc3)C2)c1 (centres undefined) | 9.08% (inactive) |  |
| Cc1ccc(CCNC(=O)c2ccc3nc4ccccc4c(=O)n3c2)cc1 | 29.7% (inactive) |  |
| Cc1ccc(Cc2cnc(NC(=O)/C(C#N)=C/c3ccc(-c4cccc([N+](=O)[O-])c4)o3)s2)cc1 | 48.8% (inactive) |  |
| O=C(Nc1cc(S(=O)(=O)N2CCOCC2)ccc1OCC(F)(F)F)c1ccc(N2CCCC2=O)cc1 | -11% (inactive) |  |
| COc1ccc(C2CC(c3cccs3)=NN2C(=O)CCC(=O)O)cc1OC (centres undefined) |  | 2.62 µM (active) |
| Cc1ccc(NC(=O)c2cnc(SCC(=O)NCC3CCCO3)n(C)c2=O)cc1 (centres undefined) | 38% (inactive) |  |
| Cc1nnc(Nc2ccccc2F)s1 | 3.63% (inactive) |  |
| Cc1cccc(NC(=O)N2CCCCCC2)c1C | 95.6% (inactive) |  |
| Cc1ccccc1C1=NC(C(F)(F)F)(C(F)(F)F)c2c(n(-c3ccc(F)cc3)c(=O)[nH]c2=O)N1 |  | 11.7 µM (active) |
| CN1CCN(NC(=O)Nc2ccc(Br)cc2)CC1 | 62% (inactive) |  |
| CCOC(=O)c1c(NC(=O)CSc2nnc(CNc3ccc(C)cc3C)o2)sc(C)c1C |  | 8.28 µM (active) |
